Only some compounds are listed: those with a hit (about 4.3% of all), similar ones and a draw of the others.
Wnt bcat act – Wnt/beta-catenin pathway activators, primary screen, cell-based, plate reader, single point. Wnt/beta-catenin reporter cell assay, activator. activation, % at 9.35 µM. actives 1.2% (n = 300,000). AID 743398, 2014; in the data active = activation above about 30%, passing the limit was not always enough; inconclusive = no clear call, values can overlap the other calls;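 also: 0% = neutral control wells and 100% = positive control wells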
esBAF inh – Bmi1 luciferase reporter increase in mESCs, primary screen, esBAF inhibitor project, mouse ES cells, Bmi1 luciferase knock-in, single point | actives 2% (n = 350,000) | 24 h; 100% = twice the neutral-well signal | reporter increase, % at 12.5 µM | AID 602393, 2012; in the data active = activation above about 40%; inconclusive = no clear call, values can overlap the other calls;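 also: 0% = median of the plate's neutral control wells and 100% = double that signal; a rise in the Bmi1 reporter signal indicates esBAF inhibition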
AF4-AF9 inh – inhibitors of AF4 peptide binding to AF9, primary screen, biochemical, AlphaScreen, biotin-AF4 peptide, FLAG-AF9, single point; inhibition, % at 10 µM; Protein AF-9 (Homo sapiens), P42568; actives 0.47% (n = 350,000); AID 651704, 2012;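 active = every replicate reaching a set inhibition limit, whatever the replicate mean, cut at about 25% in these data; inconclusive = mean inhibition reaches that limit but some replicates miss it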;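 also: 0% = plate neutral control median and 100% = total signal loss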
SMARCA2 act – SMARCA2 (BRM) function activators, primary screen, cell-based, luminescence, high throughput | activation, % at 9.1 µM | actives 1% (n = 370,000) | MG213 cells, MMTV-luciferase reporter, dexamethasone, overnight | AID 652017, 2013; in the data active = activation above about 7.8%;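 also: 0% = vehicle wells and 100% = reference activator wells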
FGF22 binding – binders of human FGF22 protein, primary screen, FGF22 synaptogenesis inhibitor project, biophysical, thermal shift, single point; Fibroblast growth factor 22 (Homo sapiens), Q9HCT0; recombinant FGF22 thermal shift, SYPRO orange fluorescence; percent of sucrose octasulfate shift, DMSO zero; activity (Tm shift, normalised), % at 9.99 µM; actives 1.5% (n = 340,000); AID 651658, 2012;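 active = mean Tm shift, scaled 0 neutral to 100 positive control, at about 1.3% or above, every replicate too, limit read from the data; inconclusive = no clear call, values can overlap the other calls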
Target sequence (Q9HCT0 whole entry, looked up): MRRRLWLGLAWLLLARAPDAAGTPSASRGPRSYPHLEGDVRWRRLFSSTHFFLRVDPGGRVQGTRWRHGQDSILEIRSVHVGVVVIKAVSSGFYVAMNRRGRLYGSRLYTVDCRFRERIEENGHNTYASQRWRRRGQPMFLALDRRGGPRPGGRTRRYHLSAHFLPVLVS
MITF TRPM1 HTS – activators of MITF-driven TRPM1 promoter reporter, primary screen, cell-based, SK-MEL-5, luciferase, single point | actives 0.75% (n = 300,000) | AID 588334, 2011 | SK-MEL-5 TRPM1-promoter luciferase, 24 h; % of positive control, neutral wells = 0 | activation, % at 12.5 µM;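 active = mean activation of at least 80% with every replicate also reaching 80%; inconclusive = mean reaches 80% but some replicate falls short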;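 also: 0% = neutral control wells and 100% = parthenolide positive control wells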
Numbers without * were called inactive; u = inconclusive; x = not tested or not shown.

SMILES	Wnt bcat act	esBAF inh	AF4-AF9 inh	SMARCA2 act	FGF22 binding	MITF TRPM1 HTS
CSc1nsc(SCC(=O)Nc2ccccc2C(=O)O)n1	-3	-4	4	-1	1.5*	-5
Cc1c(C=O)c2cc(OCc3ccccc3)ccc2n1C	16	70*	3	0	0	x
C[C@@H]1CN([C@@H](C)CO)C(=O)Cc2cc(NC(=O)Nc3ccc(F)cc3)ccc2O[C@@H]1CN(C)Cc1ccc(-c2ccccc2)cc1	x	-4	-11	x	1	x
CC(=O)C1CCC2C3CCC4CC(OC(=O)CCC(=O)O)CCC4(C)C3C(=O)CC12C (stereo unspecified)	-1	-11	3	3	44*	-2
COc1ccc(C(CCN2CCN(c3ccccc3)CC2)c2c(O)cc(OC)cc2OC)cc1 (stereo unspecified)	-3	3	x	3	x	8
O=C(C1CC1)N1CCc2cc(Br)cc(S(=O)(=O)N3CCCCCC3)c21	41*	x	x	-4	x	x
CCc1nnc(NC(=O)C2CCCN(C(=O)c3ccc(Cl)cc3)C2)s1 (stereo unspecified)	-2	50*	-3	-1	0	60
CCCNC(=O)N(C)C[C@@H]1Oc2cc(-c3cccnc3)ccc2S(=O)(=O)N([C@H](C)CO)C[C@@H]1C	x	0	2	x	0	x
CN(C)CCCNC(=O)C[C@H]1C=C[C@@H](NC(=O)Cc2cccnc2)[C@@H](CO)O1	x	0	-1	x	1	x
Cc1c(C(=O)Nc2ccccc2[N+](=O)[O-])csc1-c1ccccc1	-1	x	x	2	x	30
O=C(NCC[C@H]1CC[C@@H](NC(=O)c2ccc3c(c2)OCO3)[C@H](CO)O1)Nc1cc(F)ccc1F	x	1	5	x	0	x
Cc1nc(NCc2ccccc2)sc1C(=O)Nc1ccccc1	6	59*	1	4	0	54
Cc1cccc(-c2nc(C#N)c(NCc3ccco3)o2)c1	32*	59*	4	6	0	x
COc1ccccc1NC(=O)N(C)C[C@@H]1Oc2ncc(C#CCN(C)C)cc2C(=O)N([C@H](C)CO)C[C@H]1C	x	-1	-9	x	1	x
Cc1ccc(S(=O)(=O)Nc2ccc3c(c2)C(=O)N([C@H](C)CO)C[C@H](C)[C@@H](CN(C)C(=O)c2ccccc2)OCCCC[C@@H](C)O3)cc1	x	-3	-3	x	x	x
CCOC(=O)c1cnc2cc(-c3ccc(C)cc3)nn2c1C	-2	71*	-1	-2	0	x
CC(=O)c1ccc(NC(=O)Nc2ccc3c(c2)nc(C)n3C)cc1	7	x	-3	6	41	85*
O=C(Cc1ccccc1)N1CC(=O)N2[C@H](CO)[C@@H](c3ccc(Br)cc3)[C@@H]2C1	x	x	-2	x	x	x
COc1ccc(NC(=S)NCCCN2CCOCC2)cc1	-1	x	0	-1	0	1
O=C(CCNC(=O)c1ccccc1)Nc1ccc(F)c(Cl)c1	-3	x	-1	-3	44*	-5
CC(=O)Nc1ccc(NC(=O)CSc2nnc(-c3cccs3)o2)cc1	x	x	x	-6	x	x
O=C(CNC(=O)N1CC(=O)Nc2ccccc21)NCc1ccccc1	-1	-2	-7	0	0	1
CC(C)OC(=O)CC(=O)CSc1nc2c(cc1C#N)CCCCC2	x	x	x	4	x	43
O=C(OCc1cc(=O)n2cc(Br)ccc2n1)C1COc2ccccc2O1 (stereo unspecified)	-1	0	x	0	x	-4
Cc1ccc(S(=O)(=O)N2CCN(CC(=O)N/N=C\c3ccc(Cl)c([N+](=O)[O-])c3)CC2)cc1	x	x	x	-3	x	6
SMILES	Wnt bcat act	esBAF inh	AF4-AF9 inh	SMARCA2 act	FGF22 binding	MITF TRPM1 HTS
O=C(NC(=S)Nc1cccc(O)c1)C12CC3CC(CC(C3)C1)C2	22	47*	16	-3	0	x
CO[C@H]1CN(C)C(=O)c2cc(NC(=O)c3ccc(F)cc3)ccc2OC[C@H](C)N(C(=O)c2ccc(F)cc2)C[C@H]1C	x	5	2	x	0	x
CCn1ccnc1CNCc1cn(-c2cc(C)ccc2C)nc1-c1ccccc1	-2	x	11	-5	43*	-13
C1CC2CN(c3nc4nonc4nc3N3CCSCC3)CCN2C1 (stereo unspecified)	0	x	1	-2	44*	-10
COc1ccc(C#Cc2ccc([C@H]3[C@@H](CO)N4C(=O)CN(C(=O)Nc5ccccc5F)C[C@H]34)cc2)cc1	x	x	-1	x	x	x
Cc1cc(C)cc(N=C2NC(=O)/C(=C/c3cccs3)S2)c1	5	x	5	2	1	-5
CC(C)NC(=O)N(C)C[C@@H]1Oc2ccc(NS(=O)(=O)c3ccc(Cl)cc3)cc2CC(=O)N([C@@H](C)CO)C[C@@H]1C	x	-1	36*	x	0	x
O=C(NCCn1ccc2ccccc21)c1ccc2c(c1)OCO2	38*	52*	3	4	0	77
CC(=O)N(C)C[C@@H]1Oc2ncc(C#Cc3ccccn3)cc2C(=O)N([C@H](C)CO)C[C@@H]1C	x	-4	-7	x	0	x
Cc1ccc2nc3ccc(N4CCN(C)CC4)nn3c(=O)c2c1	x	49*	x	6	x	33
O=C(NN=C1CCCC1)c1n[nH]c2c1CCCC2	54*	x	-3	7	x	16
COc1ccc(-c2c(-c3cc(OC)cc(OC)c3)n(C)c3ccc(Br)cc23)cc1	1	4	2	-1	0	-2
O=C(Cc1ccccc1)NC(=S)Nc1ccc2oc(-c3ccccc3F)nc2c1	x	7	x	3	x	125*
CC(=O)c1ccc(OCc2cc(=O)n3ccsc3n2)cc1	11	x	x	2	x	48
Cc1cc(C)c(S(C)(=O)=O)c(N(C)N)n1	-13	x	1	1	43*	-4
COc1cccc(-c2ccc3c(c2)[C@@H]2[C@@H](CCN2C(=O)C2CCCCC2)[C@@H](CO)N3)c1	x	x	8	x	x	x
COc1cccc(NC(=O)CNC(=O)N2CC(=O)Nc3ccccc32)c1	6	44*	0	1	0	31
CN(C)CC/C=C1/c2ccccc2Sc2c(O)cc(Cl)cc21	-8	13	x	2	x	x
C[C@H](NC(=O)c1ccccc1Cl)C(=O)NCCc1ccc(S(N)(=O)=O)cc1	-1	5	-2	-2	0	-1
CCN(CC)c1ccc(/C=N/NC(=O)c2cc3ccccc3[nH]2)cc1	-1	33	-3	3	0	13
C[C@@H]1CN([C@@H](C)CO)C(=O)c2cc(NC(=O)Nc3ccccc3)ccc2O[C@@H]1CN(C)C(=O)NC1CCCCC1	x	-4	-1	x	0	x
COc1ccc(-c2ccc([C@H]3[C@H](C#N)N(C(=O)C4CCC4)[C@H]3CO)cc2)cc1	x	7	2	x	0	x

Screening results deposited in PubChem by several laboratories.
